# Compounds with a hit are over-represented: about 2.2% of the library has one in this group of screens.
# TROY signal inh: inhibitors of TROY-driven NF-kB signaling, primary screen, Q293 LMP1-TROYcd cells, NF-kB luciferase, uHTS. 360,000 tested, 0.98% active. Q293 LMP1-TROYcd NF-kB luciferase reporter, 4 h. inhibition, % at 10 µM;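 active = compounds whose plate-normalised and pattern-corrected inhibition of the luciferase reporter signal at the single screening dose is 50% or more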
# LGR2 inh: inhibitors of bursicon-induced LGR2 CRE-luciferase signal, primary screen, cell-based, HEK293, CRE-luciferase reporter, bursicon stimulation | Drosophila bursicon receptor LGR2 (rickets) | bursicon-stimulated, 4 h | inhibition, % at 9.99 µM | 380,000 tested, 0.35% active;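 active = drop in luminescence signal, shown as inhibition above about 50% in the replicate tests, limit read from the data, passing the limit was not always enough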;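 note: agonist challenge used bursicon conditioned medium at about half maximal strength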
# HSP90 inh: HSP90 inhibitors, primary screen, cell lysate, luminescence; Rabbit reticulocyte lysate, luciferase refolding luminescence, 3 h; inhibition, % at 5.6 µM; 290,000 tested, 0.91% active; AID 1789, 2009;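 active = inhibition above the screen-wide mean plus 3 SD, computed separately per campaign, cut at about 16% in these data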;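 note: inhibitors lower the luminescence because luciferase stays unfolded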
# TWEAK Fn14 block: inhibitors of TWEAK-Fn14 signaling, primary screen, luciferase reporter cells, uHTS; TWEAK-stimulated Fn14 reporter cells, luciferase luminescence, 8 h; inhibition, % at 10 µM; 360,000 tested, 2% active; in the data active = inhibition above about 50%
# A number is an active result; n = inactive; x = no result shown.
SMILES,TROY signal inh,LGR2 inh,HSP90 inh,TWEAK Fn14 block
COC(=O)c1c(C)[nH]c(C(=O)/C=C/c2ccccc2Cl)c1C,n,n,n,90
COc1ccc(N2CCN(C(=O)COCc3cc(-c4ccc5c(c4)OCO5)on3)CC2)cc1,n,n,n,n
Nc1ccc[n+](CC(=O)c2ccccc2)c1,n,n,n,n
COC(=O)[C@H]1[C@H](CO)[C@H]2Cn3c(ccc(-c4ccccc4F)c3=O)[C@H]2N1Cc1cccnc1,x,n,x,x
Fc1ccc(-c2nc3ccccc3c3nc4ccccc4n23)cc1,n,x,n,58
Nc1ccc2nn(-c3ccccc3)nc2c1,n,n,n,n
C[C@H](CO)N1C[C@H](C)[C@H](CN(C)CC2CC2)Oc2cc(C#Cc3ccncc3)ccc2S1(=O)=O,x,n,x,x
O=C(CCc1nc2ccccc2c(=O)[nH]1)Nc1cc(C(F)(F)F)ccc1N1CCCC1,51,n,x,62
Cc1cc(C)nc(SCC(=O)c2cc3ccccc3oc2=O)n1,n,x,n,n
CO[C@H]1CN(C)C(=O)c2cc(NC(=O)c3ccno3)ccc2OC[C@@H](C)NC[C@H]1C,x,n,x,x
Cc1ccc(S(=O)(=O)/N=C2\C=C(NS(=O)(=O)c3ccccc3)C(=O)c3ccccc32)cc1,n,n,x,n
COc1ccc(CN=C2NN=C(c3ccc(Cl)cc3)CS2)cc1,n,n,n,n
O=C1c2ccc3c4c(ccc(c24)C(=O)N1NC(=O)C(F)(F)F)CC3,n,n,n,n
O=c1[nH]c(Nc2ccccc2)cc2cc(Br)ccc12,n,n,x,n
NS(=O)(=O)c1ccc(Nc2nc(-c3cccc([N+](=O)[O-])c3)cs2)cc1,56,73,n,n
COc1ccc(C=C(C(=O)c2ccccc2)C(=O)c2ccccc2)cc1,n,n,x,52
O=C(NCc1ccncc1)C(=O)Nc1nc(C23CC4CC(CC(C4)C2)C3)cs1,57,n,n,76
O=C(CSc1cccc2cccnc12)N1CCCC1,n,x,n,67
CCOC(=O)c1sc(NC(=O)c2ccc(OC(C)=O)cc2)nc1C,n,x,n,n
CCOC(=O)C1CCCN(c2ncnc3c2cnn3-c2ccc(Cl)cc2)C1 (stereo not drawn),n,n,n,63.1
COc1ccc2c3c(n(C)c2c1)[C@H](CO)N(Cc1ccccc1)CC31CN(C)C1,x,n,x,x
O=C(Nc1ccc(Cl)c(S(=O)(=O)N2CCOCC2)c1)c1ccc(OCC2CCCO2)cc1 (stereo not drawn),77,x,n,99
O=C(C[C@@H]1C=C[C@H](NC(=O)c2cccnc2)[C@@H](CO)O1)NCc1ccc(Cl)c(Cl)c1,x,n,x,x
O=C(Nc1ccccc1Cl)NC1(C(=O)NCCCN2CCOCC2)CCCCC1,n,x,n,n
O=C(O)CCCc1c(-[n+]2ccccc2)[nH]c2ccccc12,n,n,n,n
SMILES,TROY signal inh,LGR2 inh,HSP90 inh,TWEAK Fn14 block
C[C@H]1CN([C@@H](C)CO)C(=O)c2cccc(NS(=O)(=O)c3ccc(Cl)cc3)c2O[C@H]1CN(C)C(=O)Nc1ccccc1,x,n,x,x
O=c1oc2ccc(Br)cc2cc1S(=O)(=O)c1ccc(F)cc1,n,x,n,91.0
CCC(=O)N1C[C@@H](C)[C@@H](OC)CN(C)C(=O)c2cc(NC(=O)NC(C)C)ccc2OC[C@H]1C,x,n,x,x
O=C(O)Cc1ccc(C(=O)c2ccccc2)s1,n,x,n,n
Clc1ccc(OCc2cc(-c3ccccc3)no2)c(Cl)c1,n,x,n,62.2
Cc1ccc(S(=O)(=O)CC(CN2CCCCC2)N2CCCCC2)cc1 (stereo not drawn),n,n,n,n
COC(=O)c1ccc(COc2ccc(/C=N/Nc3cccc(C(=O)O)c3)cc2)cc1,n,n,23,n
CC1(C)CC(=O)C2=C(C1)Oc1nc3ccccc3cc1C2C(C#N)C#N (stereo not drawn),n,x,n,68.6
CC(C)c1nnc(NC(=O)CCCC(=O)O)s1,x,x,n,76
COc1ccc(-c2cc(CCCC(=O)N3CCN(c4ccc(OC)cc4)CC3)no2)cc1,n,n,n,51
COc1ccccc1C(=O)/C=C/c1ccc(N2CCCCC2)c([N+](=O)[O-])c1,n,n,n,55
O=C(Nc1ccccc1)Nc1cccc(Cl)c1,n,x,n,n
Cn1c(NCCN2CCOCC2)nc2c1c(=O)n(Cc1cccc(Cl)c1)c(=O)n2C,x,x,n,80

# Bioassay records (PubChem BioAssay)
